# Test results published in PubChem BioAssay (NCI).
# The panel holds about 83,000 compounds, 20% with a hit somewhere; the sample as a whole holds those more often.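 Single-dose data. Exposure time 48 hours. Values below 10 considered active.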 Unmarked numbers belong to inactive results. The source made the active and inactive calls.
# Experiments:
# Assay in all cases: NCI-60 one-dose screen, 48 h (100 = growth as untreated, 0 = no growth, -100 = all killed)
# Settings in all cases: 10 µM unless noted
# NCI-H23 lung = system: NCI-H23 lung
# NCI-H226 lung = system: NCI-H226 lung
# NCI-H322M lung = system: NCI-H322M lung
# HOP-62 NSCLC = system: HOP-62 NSCLC
# NCI-H460 lung = system: NCI-H460 lung
# HOP-92 NSCLC = system: HOP-92 NSCLC
# NCI-H522 lung = system: NCI-H522 lung
# A549/ATCC NSCLC = system: A549/ATCC NSCLC
# 786-0 renal = system: 786-0 renal
# COLO 205 colon = system: COLO 205 colon
# DU-145 prostate = system: DU-145 prostate
# K-562 leukemia = system: K-562 leukemia
# MALME-3M melanoma = system: MALME-3M melanoma
# MDA-MB-231 breast = system: MDA-MB-231 breast
# SF-268 CNS = system: SF-268 CNS
# SF-295 CNS = system: SF-295 CNS
# SF-539 CNS = system: SF-539 CNS
# UACC-257 melanoma = system: UACC-257 melanoma
# M14 melanoma = system: M14 melanoma
Compound,growth (NCI-H23 lung),growth (NCI-H226 lung),growth (NCI-H322M lung),growth (HOP-62 NSCLC),growth (NCI-H460 lung),growth (HOP-92 NSCLC),growth (NCI-H522 lung),growth (A549/ATCC NSCLC),growth (786-0 renal),growth (COLO 205 colon),growth (DU-145 prostate),growth (K-562 leukemia),growth (MALME-3M melanoma),growth (MDA-MB-231 breast),growth (SF-268 CNS),growth (SF-295 CNS),growth (SF-539 CNS),growth (UACC-257 melanoma),growth (M14 melanoma)
NS(=O)(=O)c1cccc(NC(=O)C(=O)C2C(=O)Nc3ccccc32)c1 (configuration not stated),95.3%,95.9%,121%,90.2%,106%,74.6%,102%,103%,114%,123%,107%,109%,102%,95.7%,105%,94.2%,101%,100%,99.1%
CS(=O)(=O)c1ccc(-c2cc3c(oc2=O)-c2ccccc2OC3O)cc1 (configuration not stated),90.3%,74.7%,107%,94.9%,91.7%,38.1%,92.7%,104%,88.7%,114%,87.1%,81%,101%,98.7%,96.6%,75.7%,90.2%,-3.93% (active),–
CC(C)Sc1nc(NN)c(C#N)c(-c2ccccc2)n1,100%,100%,91.1%,102%,98.6%,83.5%,94.7%,102%,97.8%,114%,108%,101%,95.7%,99.3%,100%,98.7%,89.9%,102%,108%
Clc1cc(Cl)cc(N2N=C(c3cccc(Nc4ccncc4)c3)CC2c2ccccc2)c1 (configuration not stated),82.8%,93.1%,78%,43.6%,-76.1% (active),55.7%,65.2%,45.5%,86.3%,-49.7% (active),35.7%,0.584% (active),32.7%,58.1%,84.3%,9.59% (active),80.9%,84.7%,64.1%
CC1(c2ccccc2)NC(=O)N(CC(=O)Nc2cccc(I)c2)C1=O (configuration not stated),95.3%,72.2%,83.8%,76.7%,93.3%,60.1%,67.5%,87.6%,95.3%,106%,106%,91.7%,75.3%,75%,89.7%,94%,89.9%,84.9%,102%
N/C(=N\N=C\c1cc2ccccc2s1)N/N=C/c1cc2ccccc2s1,103%,99.5%,108%,110%,102%,97%,91.8%,106%,5.55% (active),112%,115%,97.5%,102%,95.4%,102%,103%,101%,98.1%,–
CC(C)(C)CC(C)(C)Nc1c(-c2ccc3c(c2)OCO3)nc2cnccn12,97.7%,90.1%,101%,97.9%,97.2%,70.3%,74.1%,82.7%,67.7%,102%,101%,72%,111%,83.9%,84.1%,86.2%,91.5%,101%,–
CC(=O)OCC(=O)[C@@]1(O)CC[C@H]2[C@@H]3CC(=C(Br)Br)C4=CC(=O)CC[C@]4(C)[C@H]3C(=O)C[C@@]21C,88.6%,92.1%,88.5%,71.9%,103%,87.3%,66.6%,65.1%,85.1%,99.5%,107%,102%,98.3%,86%,89.8%,76.7%,98.4%,67.6%,82.3%
CC(C)[N+](C)(CCOC(COc1ccccc1)COc1ccccc1)C(C)C,84.1%,91.2%,101%,98.6%,106%,72.2%,68%,92.5%,102%,67.9%,106%,53%,105%,98%,94.5%,98.9%,100%,78.7%,–
Fc1ccc(C2CC(c3cccc(Nc4ccncc4)c3)=NN2c2ccccc2)cc1 (configuration not stated),86.3%,95.5%,70.6%,49.5%,-41.9% (active),37.1%,75.8%,43.1%,81.7%,-64.8% (active),44.1%,0.671% (active),-5.72% (active),64.3%,73.1%,73.4%,69.7%,37.8%,–
COc1cc(-c2nc3sccn3c2-c2ccnc(NCCNS(=O)(=O)c3ccc(F)cc3)n2)ccc1F,13%,3.23% (active),29.7%,32.3%,13.6%,18.8%,-6.6% (active),5.95% (active),30.9%,5.45% (active),19.6%,5.81% (active),-34.2% (active),22.3%,19%,4.27% (active),31.2%,-12.7% (active),–
O=C1c2cccnc2C(=O)c2nc3cc(N4CCN(C5CC5)CC4)ccc3nc21,-56.5% (active),-49.1% (active),-96.7% (active),-56.6% (active),-54.1% (active),62.5%,-50.5% (active),-53.3% (active),28.1%,-68.3% (active),-75.9% (active),0.866% (active),-100% (active),15.1%,12.5%,-88.9% (active),-99.4% (active),-84.5% (active),-91.2% (active)
COc1nccnn1,107%,96.2%,91%,114%,122%,69.5%,109%,102%,104%,112%,96.2%,80.7%,120%,110%,114%,136%,104%,109%,108%
CCN(CC)S(=O)(=O)c1cccc([N+](=O)[O-])c1,102%,85.3%,104%,74.5%,99.5%,87.9%,72.3%,65.3%,89.4%,102%,117%,96%,99.2%,105%,93.4%,94.4%,98.9%,67%,84.9%
c1ccc(N2N=C(c3cccc(Nc4ccncc4)c3)CC2c2ccc3c(c2)OCO3)cc1 (configuration not stated),61.1%,77.7%,42.7%,23.5%,-48.5% (active),25.6%,17.9%,21.1%,81%,-53% (active),16.4%,4.94% (active),-22.6% (active),37.7%,29.9%,-17.1% (active),9.86% (active),27.2%,93.1%
CC(N)C(=O)NNc1n[nH]c(=S)n1N (configuration not stated),100%,97.1%,92%,106%,103%,94.6%,98%,102%,95.8%,111%,109%,107%,94%,105%,94.2%,94.7%,100%,98.8%,95.2%
COc1cc(-c2nc3occn3c2-c2ccnc(NCCNS(=O)(=O)c3ccc(Cl)cc3)n2)ccc1F,92.2%,73.2%,91.6%,93.3%,88.8%,78.5%,66.4%,82%,84.9%,86.5%,89.8%,58.9%,80.1%,78.3%,68.4%,88.6%,85.4%,90.2%,86%
